Hit rate of the full screen: of about 69,000 compounds, about 8,600 (12%) showed an effect of 50% or more. The full list was thinned out, with strong results kept by preference.
Tested on: Plasmodium berghei
Assay: Screen against P. berghei liver stage (PbLuc), transformed with Luciferase, at 10uM
Assay type: functional, HepG2
Conditions: tested at 10 uM

Structure (SMILES) | INHIBITION [%]
CCN(CC)CC1CN(Cc2ccc(C)s2)Cc2nccn2C1 (stereo not drawn) | -30.6
FC(F)(F)C1CN(Cc2cnc3c(-c4ccccc4)cnn3c2)CCO1 (stereo not drawn) | 25.9
CCC(O)Cn1nc(-c2ccc(C(=O)O)cc2)cc1-c1cccc(F)c1 (stereo not drawn) | 19.75
COC(CNC(=O)NCc1c(C)cc(C)[nH]c1=O)c1ccccc1 (stereo not drawn) | 36.1
O=C1CC[C@@H](C(=O)N2CCc3[nH]nc(COc4cccc(Cl)c4)c3C2)N1 | 52.6
Cc1cncc(C(=O)N2CCC3(CCCN(c4nncs4)C3)C2)c1 (stereo not drawn) | 41.2
O=C(c1ccc(Cl)cc1)N1CCn2c(nn(-c3ccncc3)c2=O)C1 | 49.9
CCn1cnnc1CNC(=O)NC(C)C(C)C (stereo not drawn) | 10
CCc1nc(CN2CCCN(c3nc4ccccc4o3)CC2)no1 | -8.19
CCOCC1CN(Cc2nccs2)Cc2nn(CC3CC3)cc21 (stereo not drawn) | 11.4
COCCOc1ccc(CNCC2CNc3cc(C)nn3C2)cn1 (stereo not drawn) | 25.995
COCCCN1Cc2cccc(NC(=O)c3cc(F)cc(F)c3)c2C1 | 45.7
CCN(CC)C(=O)COc1nc(C(C)C)no1 | 53.1
Cc1c(Br)cccc1C(=O)NCC1CCCNC1 (stereo not drawn) | 42.3
Cc1nc2c(c(C)c1CC(=O)NCc1ccco1)c(=O)[nH]n2C | 13.6
Cc1cccc2nc(CSCC(=O)Nc3nnc(C(C)C)s3)cc(=O)n12 | 24.5
CC(C)(C)C(=O)CN1Cc2ccccc2NCCC1=O | 10.9
COc1cc(C)ccc1OCc1nc(C(=O)N2CCCO2)co1 | 67.5
CNC(=O)c1ccc(C(=O)N2CCCC(n3ccnc3)C2)cn1 (stereo not drawn) | 18.2
CC(C)c1nnc(CCC(=O)N2CCCC(c3cnccn3)C2)o1 (stereo not drawn) | 26.7
CCS(=O)(=O)N1C[C@@H]2CN(Cc3ccco3)CCO[C@@H]2C1 | -39.2
CN(C)CCN1CC2(CCC1=O)CCN(C(=O)c1ccn(C)n1)CC2 | 35.1

Structure (SMILES) | INHIBITION [%]
COCCN(Cc1ccco1)Cc1nc(-c2ccc(C)c(F)c2)no1 | -16.7
Cc1cc2ncn(C(=O)N3CCCC3)c2cc1C | 22
CC(C)(CNC(=O)COc1cccc(F)c1)C(N)=O | 46.75
CCC(=O)N1CCCC1C(=O)N1CCC(Cc2ccc(F)cc2)CC1 (stereo not drawn) | 49.4
COCCOc1ncccc1C(=O)N(C)c1nccs1 | 45.2
Cc1nn(C)c2nc(NCCN3CCCC(C(N)=O)C3)sc12 (stereo not drawn) | 20
CC(=O)Nc1cccc2c1ccn2CC(=O)Nc1ncc[nH]1 | 25.8
CCS(=O)(=O)CCSc1cccc(C#N)c1 | 7.43
CC(OCC1CC1)C(=O)N1CCCN(Cc2nccn2C(C)C)CC1 (stereo not drawn) | 46.2
Cc1nc(-c2ccccc2)sc1CNC(=O)c1ccc(=O)n(C)c1 | 39.6
CS(=O)(=O)NCCN(CCCO)C1CCc2ccccc21 (stereo not drawn) | 51.7
COCCC(=O)NCc1cccnc1-n1cnc2ccccc21 | 33.9
c1ccc(-c2nnc(CNCCn3cccn3)o2)cc1 | 32.6
CN(C)C(=O)CN1C(=O)CCC12CCN(Cc1cccs1)CC2 | 9.97
O=C(Cc1cccs1)N1C[C@@H]2CN(Cc3ccoc3)CCO[C@@H]2C1 | 24.1
CS(=O)(=O)N1CCN(C(=O)CCn2cccn2)CC1 | 17.32
Cc1ccc(C(=O)N2C[C@@H]3CN(c4ncccn4)C[C@@H]3C2)cn1 | 76.4
OCCn1cc(CN2CCN(CCOc3cccc(F)c3)CC2)cn1 | 33.95
O=C([C@H]1C[C@H]2OCC[C@H]2N(Cc2ccccc2F)C1)N1CCCCO1 | 59
CCC(CC)C(=O)N1CCCc2c(cnn2C)C1 | 31.9
COc1ccc(Cl)cc1NC(=O)CN1CCc2nc(NC(C)=O)sc2C1 | 30.2
CN(C)c1ccc(CNCc2cnc(N3CCOCC3)nc2)cn1 | 12.6

Structure (SMILES) | INHIBITION [%]
CN(CCOc1ccccc1F)C1CCOC1=O (stereo not drawn) | 33
Cc1cc(C)n(CC2CCCCN2C(=O)c2ccsc2)n1 (stereo not drawn) | -3.2
Cc1ccc(OCC(O)CN(C)CC(=O)NC(C)C)c(C)c1 (stereo not drawn) | 33
CC(=O)NCC(=O)N1CCn2cc(CN3CCCCC3)nc2C1 | 68.8
c1cc(CO[C@H]2CC[C@H]3[C@H]2OCCN3Cc2nccs2)ccn1 | 84.7
COC(=O)c1cc(OCC2CCC2)cc(C(=O)NCC(C)(C)O)c1 | 40.2
O=C(c1ccc(=O)[nH]c1)N1CCc2c(nc(-c3cccnc3)[nH]c2=O)C1 | 61.8
CCn1cnnc1C1CCN(C(=O)c2cccc(N(C)C)c2)CC1 | 39.7
Cc1csc(C(=O)NCCN2CCC(c3cccs3)CC2)c1 | 68.2
COC1C[C@@H]2CN(C(=O)c3cc4ccc(F)cc4[nH]3)C[C@@H]2C1 (stereo partly drawn) | -36.1
CNCC(=O)N1CCCC(c2ccnc(Nc3cnccn3)n2)C1 (stereo not drawn) | 15.9
Cc1ccc(CC(=O)N2CCc3nnc(N(C)C)cc3C2)s1 | 12.85
CCOCC1CN(C(=O)N(C)C)Cc2nnn(CC3CC3)c21 (stereo not drawn) | -3.51
CCN(CC)C(=O)c1nnsc1-c1ccccc1 | 7.25
CC(C(=O)NCC(C)(C)c1ccc(Br)cc1)n1cncn1 (stereo not drawn) | 23.1
COc1c(CNCc2cccc(Cn3ccnc3C)c2)c(C)nn1C | 43.3
O=C(Nc1nc2c(s1)CNCC2)C1CC1 | 52.7
Cn1cnnc1C1CCN(c2cncc(-n3cccn3)n2)CC1 | -8.19
CCS(=O)(=O)N1CCC2(CC1)CCn1c(-c3cnn(C)c3)cnc12 | -65.4
Cc1ccc(CN2CCn3cc(CN4CCN(C)CC4)nc3C2)cc1 | 72.9
Cc1cc(NC(=O)CN2CCn3c(nnc3C(C)C)C2)no1 | 63.9
O=C(CC1CC1)N1CCc2ncc(Cn3cncn3)n2CC1 | 57.9

Structure (SMILES) | INHIBITION [%]
Clc1ccc(CN(CCN2CCOCC2)Cc2cccnc2)cc1Cl | 8.12
CN(C)C(=O)c1nn(C)c2c1CN(Cc1ccc(F)cc1)C2 | 31.7
O=C(O)c1c(-c2ccncc2)ncc2c1CCN(Cc1ccco1)C2 | 26.5
Cc1cc(CN2CC[C@H]3C[C@H](C(=O)N4CCC(C)CC4)O[C@H]3C2)no1 | 34.7
CCN(Cc1noc(C2CCC2)n1)C(=O)c1cn2ccsc2n1 | 30
CN1CCC2(COCCN(Cc3ccc4c(c3)OCO4)C2)C1 (stereo not drawn) | 61.5
c1csc(CN2CCc3ncnc(C4CCOC4)c3CC2)n1 (stereo not drawn) | 31.4
O=C(c1cc(C2CC2)[nH]n1)N1CCN(Cc2ccncc2)CC1 | -0.113
CCOc1ncccc1NC(=O)c1ccc(C(C)=O)s1 | 7.24
CC(C)n1cc(CN2CCCN(C(=O)c3cc(Cl)c[nH]3)CC2)cn1 | 54.9
Cc1cnc2cc(C3CCN(C(=O)c4ccncc4)CC3)[nH]c2n1 | 38.8
Cc1n[nH]c(C2CN(C(=O)CCc3cscn3)CCO2)n1 (stereo not drawn) | 40.75
Cn1cnc2c(N3CCCC3)nc(C3CCN(CC4CC4)CC3)cc21 | -14.4
CCN(C(=O)CN1CCCC1Cc1ccccc1)c1ccccc1 (stereo not drawn) | 75.7
CS(=O)(=O)NC[C@H]1OC[C@H]2CN(Cc3ccsc3)CC[C@H]21 | -24.1
O=S(=O)(C1CC1)N1CCC2(COCc3cnc(NCC4CC4)nc32)C1 (stereo not drawn) | 57.4
CN1CCC(N(C)C(=O)CCc2ccc(F)c(F)c2)C1=O (stereo not drawn) | 17.9
COc1ccc(OC)c(C2CCN(c3ccc4cc[nH]c4n3)C2)c1 (stereo not drawn) | 79.2
CC(SCCS(C)(=O)=O)c1nc(Cc2ccccc2)no1 (stereo not drawn) | 13.5
CCC[C@H]1CN(CCS(C)(=O)=O)C[C@@H]1NC(=O)c1ccccn1 | 26.6
COCCCNC(=O)CN(C)C(C)c1nc(C)no1 (stereo not drawn) | 14.6
O=C(NCCOc1ccccc1)Nc1cc(C(F)(F)F)c[nH]c1=O | 9.895

Structure (SMILES) | INHIBITION [%]
CC(O)CN1CCC(CNCc2cccc(Cl)c2)CC1 (stereo not drawn) | 24
Cc1nn(C)c(N(C)C)c1CNCc1ccccc1Cn1cccn1 | 33.8
CCc1cc(CNC(=O)N(C2CC2)C(C)c2ccco2)[nH]n1 (stereo not drawn) | 55.9
O=C(NCCCN1CCOCC1)c1ccc(-n2ccc3ccccc32)s1 | 29.3
CCN(CC)S(=O)(=O)N1CC[C@H](c2ccccc2)[C@H]2NCCCC[C@H]21 | 47.2
Cc1nc(C(C)C)sc1C(=O)N1CCN(C2CCSCC2)CC1 | -21.3
Cc1nc(CN2CCCC(Cn3cc(CCO)nn3)C2)c[nH]1 (stereo not drawn) | 18.5
COc1cc2ccccc2cc1C(=O)N1CCCC(c2nncn2C)C1 (stereo not drawn) | -8.11
CCC(C(=O)N(C)Cc1cc(C2CC2)[nH]n1)n1cccn1 (stereo not drawn) | -33.5
CCn1cc(NC(=O)NC(CO)Cc2c[nH]c3ccccc23)cn1 (stereo not drawn) | 32.3
O[C@@H]1CC(CNCc2ccc(F)cc2)(COc2cccnc2)C[C@@H]1O (stereo partly drawn) | 38.1
CCOc1ccc(NCC(=O)NCC(=O)N2CCCC2)c(C(F)(F)F)c1 | 16.5
CCOc1ccc2nc(CN3CCOC(CN)C3)ccc2c1 (stereo not drawn) | 24.8
CC(=O)N1CCC2(CC1)COCCN2Cc1ccc(F)cc1 | 34.7
CCc1cc(C(F)(F)F)c2c(C3CCCN(C(=O)COC)C3)noc2n1 (stereo not drawn) | -8.12
CN1CCN(c2nc(-c3cnn(C)c3)cs2)CC1 | -1.45
CCc1ccc(C(C)NC(=O)CN(C)Cc2ccc(C)o2)cc1 (stereo not drawn) | -27
CCc1n[nH]c(C2CN(C(=O)c3ccnc(C4CC4)n3)CCO2)n1 (stereo not drawn) | 31.3
Cc1ccc(-c2nnc(CNC(=O)c3cccnc3)o2)cn1 | 30.4
Cn1cnc2c1C(COCc1ccccc1)N(Cc1ccncc1)CC2 (stereo not drawn) | 15.9

From ChEMBL document CHEMBL4513216, “Probing the Open Global Health Chemical Diversity Library for Multistage-Active Starting Points for Next-Generation Antimalarials” (ACS Infect Dis, 2020)
